Source: paper PMC7862700, “An all-to-all approach to the identification of sequence-specific readers for epigenetic DNA modifications on cytosine”

How the values were obtained:
Test in all cases: DAPPL (digital affinity profiling via proximity ligation, sequencing); 10 mM Tris-HCl pH 7.5, 50 mM NaCl, 1 mM DTT, 4% glycerol, room temperature, 30 min; GST-TFs on glutathione beads, 16-mer random dsDNA library, 0.1% formaldehyde crosslink after washing; high values mean tight binding
[1] = biological target: T1, FEV (Homo sapiens, UniProt Q99581 1-238); conditions: protein: recombinant; tags: N-terminal GST; dsDNA, one strand shown
T1 sequence: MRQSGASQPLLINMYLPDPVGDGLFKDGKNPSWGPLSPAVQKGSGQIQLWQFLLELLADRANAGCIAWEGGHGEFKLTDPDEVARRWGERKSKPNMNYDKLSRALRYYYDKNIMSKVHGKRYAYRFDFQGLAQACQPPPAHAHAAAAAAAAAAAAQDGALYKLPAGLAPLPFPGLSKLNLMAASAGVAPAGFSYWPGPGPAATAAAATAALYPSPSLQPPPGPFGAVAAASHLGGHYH
How it was run: (§1)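 Binding signal is defined as a hexamer's read frequency for one factor over its frequency for the tag-only sample. To obtain reads, GST-fused human transcription factors were expressed in yeast, captured on glutathione beads, barcoded with DNA and pooled with that sample. Pools met 200 nmole of a 16-mer random double-stranded DNA library in Tris/NaCl/DTT/glycerol buffer for 30 min at room temperature before washing, 0.1% formaldehyde crosslinking, proximity ligation (BsaI/T4 ligase, 1 h, 37 °C), PCR and Illumina NextSeq500 sequencing.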

[2] = biological target: ETV5 (Homo sapiens, UniProt P41161 1-510); conditions: protein: recombinant; tags: N-terminal GST; dsDNA, one strand shown
How it was run: as §1

[3] = biological target: HSF1 (Homo sapiens, UniProt Q00613 1-529); conditions: protein: recombinant; tags: N-terminal GST; chain copies: 3; dsDNA, one strand shown
How it was run: as §1

[4] = biological target: T2, SPIC (Homo sapiens, UniProt Q8N5J4 1-248); conditions: protein: recombinant; tags: N-terminal GST; dsDNA, one strand shown
T2 sequence: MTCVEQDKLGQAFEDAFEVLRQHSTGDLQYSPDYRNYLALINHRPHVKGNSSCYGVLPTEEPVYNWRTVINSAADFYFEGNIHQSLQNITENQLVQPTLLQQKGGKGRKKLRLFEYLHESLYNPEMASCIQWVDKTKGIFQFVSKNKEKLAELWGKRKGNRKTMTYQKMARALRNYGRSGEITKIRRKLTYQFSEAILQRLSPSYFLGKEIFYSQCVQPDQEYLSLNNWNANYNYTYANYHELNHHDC
How it was run: as §1

[5] = biological target: ELF4 (Homo sapiens, UniProt Q99607 1-663); conditions: protein: recombinant; tags: N-terminal GST; dsDNA, one strand shown
How it was run: as §1

[6] = biological target: T3, ELK4 (Homo sapiens, UniProt P28324-2 1-405); conditions: protein: recombinant; tags: N-terminal GST; dsDNA, one strand shown
T3 sequence: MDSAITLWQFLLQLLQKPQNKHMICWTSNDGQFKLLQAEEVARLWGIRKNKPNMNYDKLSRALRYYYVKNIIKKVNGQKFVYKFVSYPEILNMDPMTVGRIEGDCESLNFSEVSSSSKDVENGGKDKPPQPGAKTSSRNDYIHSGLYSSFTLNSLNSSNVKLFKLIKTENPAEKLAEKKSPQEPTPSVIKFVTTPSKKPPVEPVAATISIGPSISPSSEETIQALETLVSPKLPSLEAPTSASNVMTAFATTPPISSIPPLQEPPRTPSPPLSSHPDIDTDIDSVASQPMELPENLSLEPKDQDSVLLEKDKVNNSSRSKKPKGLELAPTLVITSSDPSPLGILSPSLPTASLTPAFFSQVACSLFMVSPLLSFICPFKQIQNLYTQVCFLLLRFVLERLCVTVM
How it was run: as §1

[7] = biological target: T4, ETV2 (Homo sapiens, UniProt O00321 1-342); conditions: protein: recombinant; tags: N-terminal GST; dsDNA, one strand shown
T4 sequence: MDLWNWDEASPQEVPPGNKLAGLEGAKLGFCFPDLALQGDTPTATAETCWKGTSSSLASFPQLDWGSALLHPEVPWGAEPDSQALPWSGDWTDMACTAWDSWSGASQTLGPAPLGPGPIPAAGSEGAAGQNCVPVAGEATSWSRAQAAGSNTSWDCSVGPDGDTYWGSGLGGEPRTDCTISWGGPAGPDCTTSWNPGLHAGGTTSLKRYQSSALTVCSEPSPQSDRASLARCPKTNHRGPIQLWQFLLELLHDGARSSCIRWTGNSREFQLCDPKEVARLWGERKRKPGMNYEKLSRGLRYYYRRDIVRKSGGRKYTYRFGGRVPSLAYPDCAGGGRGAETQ
How it was run: as §1

[8] = biological target: T5, ELF3 (Homo sapiens, UniProt P78545 1-371); conditions: protein: recombinant; tags: N-terminal GST; dsDNA, one strand shown
T5 sequence: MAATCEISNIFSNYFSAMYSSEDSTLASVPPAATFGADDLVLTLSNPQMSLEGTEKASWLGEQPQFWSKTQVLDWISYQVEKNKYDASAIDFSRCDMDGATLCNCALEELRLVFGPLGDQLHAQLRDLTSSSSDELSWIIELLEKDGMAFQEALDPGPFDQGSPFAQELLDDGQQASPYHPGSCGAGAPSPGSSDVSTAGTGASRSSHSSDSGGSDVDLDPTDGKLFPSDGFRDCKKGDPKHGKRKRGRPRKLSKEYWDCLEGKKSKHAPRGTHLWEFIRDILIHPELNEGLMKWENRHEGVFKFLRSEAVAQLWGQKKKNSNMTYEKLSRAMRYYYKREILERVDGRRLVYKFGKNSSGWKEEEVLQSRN
How it was run: as §1

[9] = biological target: CRX (Homo sapiens, UniProt O43186 1-299); conditions: protein: recombinant; tags: N-terminal GST; dsDNA, one strand shown
How it was run: as §1

[10] = biological target: ETV1 (Homo sapiens, UniProt P50549 1-477); conditions: protein: recombinant; tags: N-terminal GST; dsDNA, one strand shown
How it was run: as §1

[11] = biological target: T6, ERF (Homo sapiens, UniProt P50548 1-548); conditions: protein: recombinant; tags: N-terminal GST; dsDNA, one strand shown
T6 sequence: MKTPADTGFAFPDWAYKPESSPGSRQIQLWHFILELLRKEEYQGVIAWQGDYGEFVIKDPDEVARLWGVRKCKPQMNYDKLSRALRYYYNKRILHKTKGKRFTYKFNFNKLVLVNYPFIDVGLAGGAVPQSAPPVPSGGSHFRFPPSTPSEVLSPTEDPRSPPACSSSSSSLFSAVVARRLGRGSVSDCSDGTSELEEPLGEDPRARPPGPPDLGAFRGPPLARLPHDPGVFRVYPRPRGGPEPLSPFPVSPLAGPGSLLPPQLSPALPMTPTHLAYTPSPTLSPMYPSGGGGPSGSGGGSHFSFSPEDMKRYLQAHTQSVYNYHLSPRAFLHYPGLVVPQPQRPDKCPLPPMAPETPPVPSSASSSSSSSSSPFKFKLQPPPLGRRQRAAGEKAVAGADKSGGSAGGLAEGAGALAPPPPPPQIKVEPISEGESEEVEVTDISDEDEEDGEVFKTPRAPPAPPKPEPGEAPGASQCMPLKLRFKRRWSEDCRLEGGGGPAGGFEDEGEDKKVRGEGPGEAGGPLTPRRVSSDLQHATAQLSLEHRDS
How it was run: as §1

[12] = biological target: T7, ETV3L (Homo sapiens, UniProt Q6ZN32 1-361); conditions: protein: recombinant; tags: N-terminal GST; dsDNA, one strand shown
T7 sequence: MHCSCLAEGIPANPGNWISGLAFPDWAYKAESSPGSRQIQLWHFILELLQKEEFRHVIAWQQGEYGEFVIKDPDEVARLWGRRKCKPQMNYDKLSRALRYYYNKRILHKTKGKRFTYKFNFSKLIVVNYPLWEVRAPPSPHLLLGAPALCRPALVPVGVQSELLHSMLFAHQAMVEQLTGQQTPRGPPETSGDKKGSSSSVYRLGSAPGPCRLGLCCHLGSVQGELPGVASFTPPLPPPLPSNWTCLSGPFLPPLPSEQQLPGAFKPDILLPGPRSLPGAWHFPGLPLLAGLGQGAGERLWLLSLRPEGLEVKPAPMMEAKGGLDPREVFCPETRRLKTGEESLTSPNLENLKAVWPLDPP
How it was run: as §1

[13] = biological target: T8, ETS2 (Homo sapiens, UniProt P15036 1-469); conditions: protein: recombinant; tags: N-terminal GST; dsDNA, one strand shown
T8 sequence: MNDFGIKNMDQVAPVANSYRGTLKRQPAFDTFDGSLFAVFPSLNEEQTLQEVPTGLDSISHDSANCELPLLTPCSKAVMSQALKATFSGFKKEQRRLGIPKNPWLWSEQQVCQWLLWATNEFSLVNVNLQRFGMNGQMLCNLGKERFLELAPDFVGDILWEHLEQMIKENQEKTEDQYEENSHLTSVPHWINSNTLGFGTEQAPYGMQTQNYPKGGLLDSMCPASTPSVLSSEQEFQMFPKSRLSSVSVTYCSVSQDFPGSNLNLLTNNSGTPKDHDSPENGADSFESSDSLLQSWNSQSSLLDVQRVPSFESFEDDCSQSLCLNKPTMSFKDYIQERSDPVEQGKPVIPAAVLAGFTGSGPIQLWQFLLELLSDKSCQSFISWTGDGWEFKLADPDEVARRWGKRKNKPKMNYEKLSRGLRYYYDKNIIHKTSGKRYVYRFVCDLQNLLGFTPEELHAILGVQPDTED
How it was run: as §1

[14] = biological target: T9, SPDEF (Homo sapiens, UniProt O95238 1-335); conditions: protein: recombinant; tags: N-terminal GST; dsDNA, one strand shown
T9 sequence: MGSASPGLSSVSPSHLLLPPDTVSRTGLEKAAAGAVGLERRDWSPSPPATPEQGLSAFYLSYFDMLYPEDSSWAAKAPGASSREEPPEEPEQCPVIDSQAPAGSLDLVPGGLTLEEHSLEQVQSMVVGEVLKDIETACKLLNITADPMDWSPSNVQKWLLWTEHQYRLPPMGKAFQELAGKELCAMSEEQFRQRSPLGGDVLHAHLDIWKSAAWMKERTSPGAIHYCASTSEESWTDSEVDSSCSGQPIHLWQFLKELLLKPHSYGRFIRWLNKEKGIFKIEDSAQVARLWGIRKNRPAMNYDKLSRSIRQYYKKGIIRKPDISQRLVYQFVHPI
How it was run: as §1

[15] = biological target: T10, ETV7 (Homo sapiens, UniProt Q9Y603 1-341); conditions: protein: recombinant; tags: N-terminal GST; dsDNA, one strand shown
T10 sequence: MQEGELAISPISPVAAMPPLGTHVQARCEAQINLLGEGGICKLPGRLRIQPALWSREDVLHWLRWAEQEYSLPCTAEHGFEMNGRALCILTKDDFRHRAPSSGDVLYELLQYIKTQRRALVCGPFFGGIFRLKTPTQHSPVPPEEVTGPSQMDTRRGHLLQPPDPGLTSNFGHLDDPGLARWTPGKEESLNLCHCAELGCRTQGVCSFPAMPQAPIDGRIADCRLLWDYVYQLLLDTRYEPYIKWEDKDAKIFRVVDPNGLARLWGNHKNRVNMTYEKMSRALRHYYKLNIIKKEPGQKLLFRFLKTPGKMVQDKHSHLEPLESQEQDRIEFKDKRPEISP
How it was run: as §1

[16] = biological target: T11, ELF5 (Homo sapiens, UniProt Q9UKW6-2 1-255); conditions: protein: recombinant; tags: N-terminal GST; dsDNA, one strand shown
T11 sequence: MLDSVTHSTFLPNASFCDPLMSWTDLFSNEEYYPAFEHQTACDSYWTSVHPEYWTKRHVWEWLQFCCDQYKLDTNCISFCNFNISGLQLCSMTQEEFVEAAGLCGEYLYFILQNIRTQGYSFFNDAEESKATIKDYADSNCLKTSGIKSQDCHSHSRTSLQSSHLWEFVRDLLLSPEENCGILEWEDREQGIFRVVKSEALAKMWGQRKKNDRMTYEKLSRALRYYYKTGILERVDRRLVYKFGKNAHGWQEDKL
How it was run: as §1

[17] = biological target: T12, ETV3 (Homo sapiens, UniProt P41162-2 1-143); conditions: protein: recombinant; tags: N-terminal GST; dsDNA, one strand shown
T12 sequence: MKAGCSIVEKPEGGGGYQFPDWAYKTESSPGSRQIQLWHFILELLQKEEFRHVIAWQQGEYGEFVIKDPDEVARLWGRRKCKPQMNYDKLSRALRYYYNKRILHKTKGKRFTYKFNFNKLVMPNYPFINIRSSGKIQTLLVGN
How it was run: as §1

[18] = biological target: ETV6 (Homo sapiens, UniProt P41212 1-452); conditions: protein: recombinant; tags: N-terminal GST; dsDNA, one strand shown
How it was run: as §1

CRX, sequence (O43186 whole entry): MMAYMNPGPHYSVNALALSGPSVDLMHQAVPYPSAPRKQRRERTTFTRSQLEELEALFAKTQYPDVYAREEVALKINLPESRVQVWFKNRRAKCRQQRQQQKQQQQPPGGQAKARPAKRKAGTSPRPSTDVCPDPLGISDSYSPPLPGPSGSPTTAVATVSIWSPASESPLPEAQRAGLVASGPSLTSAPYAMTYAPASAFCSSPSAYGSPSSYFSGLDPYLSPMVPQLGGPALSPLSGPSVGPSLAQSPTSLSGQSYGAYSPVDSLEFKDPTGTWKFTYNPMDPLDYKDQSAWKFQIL
HSF1, sequence (Q00613 whole entry): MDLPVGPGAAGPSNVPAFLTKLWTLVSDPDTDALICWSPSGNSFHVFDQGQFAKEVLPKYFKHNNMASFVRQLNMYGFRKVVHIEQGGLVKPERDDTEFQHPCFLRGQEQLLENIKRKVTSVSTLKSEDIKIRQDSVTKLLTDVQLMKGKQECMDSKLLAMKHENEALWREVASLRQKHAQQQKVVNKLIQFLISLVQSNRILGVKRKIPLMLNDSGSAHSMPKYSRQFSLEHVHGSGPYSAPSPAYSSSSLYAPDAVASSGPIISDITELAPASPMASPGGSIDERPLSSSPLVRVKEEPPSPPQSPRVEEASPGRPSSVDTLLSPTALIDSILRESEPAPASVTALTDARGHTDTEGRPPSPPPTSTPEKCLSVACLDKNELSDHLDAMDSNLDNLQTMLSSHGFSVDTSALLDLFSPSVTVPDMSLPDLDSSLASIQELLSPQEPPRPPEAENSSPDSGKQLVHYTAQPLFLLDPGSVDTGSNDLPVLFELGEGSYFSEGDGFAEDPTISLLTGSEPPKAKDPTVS
ETV6, sequence (P41212 whole entry): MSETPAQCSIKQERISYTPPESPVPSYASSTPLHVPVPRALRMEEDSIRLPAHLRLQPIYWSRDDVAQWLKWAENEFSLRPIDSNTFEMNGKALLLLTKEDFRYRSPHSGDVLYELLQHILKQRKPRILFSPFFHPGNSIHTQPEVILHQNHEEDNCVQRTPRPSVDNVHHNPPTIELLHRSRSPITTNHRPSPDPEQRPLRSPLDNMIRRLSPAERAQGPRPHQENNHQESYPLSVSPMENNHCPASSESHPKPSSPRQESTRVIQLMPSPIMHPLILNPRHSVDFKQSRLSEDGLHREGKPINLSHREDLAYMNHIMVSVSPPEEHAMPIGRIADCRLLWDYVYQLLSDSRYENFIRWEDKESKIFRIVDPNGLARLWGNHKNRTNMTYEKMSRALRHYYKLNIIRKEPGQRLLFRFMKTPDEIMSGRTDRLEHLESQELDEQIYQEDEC
ELF4, sequence (Q99607 whole entry): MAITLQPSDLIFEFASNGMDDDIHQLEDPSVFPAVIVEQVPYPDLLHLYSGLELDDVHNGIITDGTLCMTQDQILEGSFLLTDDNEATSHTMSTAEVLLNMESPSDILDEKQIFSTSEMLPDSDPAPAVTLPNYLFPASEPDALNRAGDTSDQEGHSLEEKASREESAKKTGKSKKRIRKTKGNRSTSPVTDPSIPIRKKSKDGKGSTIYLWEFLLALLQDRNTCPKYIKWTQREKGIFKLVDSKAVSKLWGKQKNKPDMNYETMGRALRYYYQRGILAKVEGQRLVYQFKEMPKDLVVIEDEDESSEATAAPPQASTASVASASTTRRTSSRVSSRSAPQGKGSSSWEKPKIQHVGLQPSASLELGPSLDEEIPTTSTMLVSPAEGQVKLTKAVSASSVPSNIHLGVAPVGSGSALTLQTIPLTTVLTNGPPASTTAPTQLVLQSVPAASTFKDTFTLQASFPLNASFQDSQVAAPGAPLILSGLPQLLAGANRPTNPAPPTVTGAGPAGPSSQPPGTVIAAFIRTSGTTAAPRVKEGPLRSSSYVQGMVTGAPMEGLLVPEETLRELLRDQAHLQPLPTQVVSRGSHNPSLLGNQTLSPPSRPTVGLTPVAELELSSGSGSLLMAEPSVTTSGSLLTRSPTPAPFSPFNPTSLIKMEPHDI
ETV5, sequence (P41161 whole entry): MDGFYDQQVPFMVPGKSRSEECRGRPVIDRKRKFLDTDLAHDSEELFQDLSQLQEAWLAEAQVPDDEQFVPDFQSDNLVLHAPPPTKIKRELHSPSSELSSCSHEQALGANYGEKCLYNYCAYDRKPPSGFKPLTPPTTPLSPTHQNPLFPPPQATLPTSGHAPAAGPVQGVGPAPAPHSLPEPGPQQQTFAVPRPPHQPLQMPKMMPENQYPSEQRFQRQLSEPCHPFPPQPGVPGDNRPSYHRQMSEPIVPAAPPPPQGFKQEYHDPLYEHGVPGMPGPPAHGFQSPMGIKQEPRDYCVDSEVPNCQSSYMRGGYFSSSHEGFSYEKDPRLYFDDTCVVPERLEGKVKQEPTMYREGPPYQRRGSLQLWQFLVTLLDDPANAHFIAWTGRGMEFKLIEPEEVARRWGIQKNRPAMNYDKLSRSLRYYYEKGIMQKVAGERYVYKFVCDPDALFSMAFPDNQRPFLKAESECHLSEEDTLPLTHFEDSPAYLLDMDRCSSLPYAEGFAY
ETV1, sequence (P50549 whole entry): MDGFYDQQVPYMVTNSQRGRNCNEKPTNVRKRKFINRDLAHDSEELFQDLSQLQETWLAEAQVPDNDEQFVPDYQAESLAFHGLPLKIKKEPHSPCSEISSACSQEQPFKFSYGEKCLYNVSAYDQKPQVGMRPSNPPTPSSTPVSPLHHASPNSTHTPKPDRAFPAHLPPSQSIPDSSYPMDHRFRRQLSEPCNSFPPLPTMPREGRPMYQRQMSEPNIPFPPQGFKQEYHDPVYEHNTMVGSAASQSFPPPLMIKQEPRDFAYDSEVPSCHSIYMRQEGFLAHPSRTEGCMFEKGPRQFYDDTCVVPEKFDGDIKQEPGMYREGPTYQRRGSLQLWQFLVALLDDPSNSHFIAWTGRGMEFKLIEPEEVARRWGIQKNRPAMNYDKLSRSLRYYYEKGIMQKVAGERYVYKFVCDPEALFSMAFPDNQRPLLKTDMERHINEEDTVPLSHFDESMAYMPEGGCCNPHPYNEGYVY

## CCTCGC
[1]
  binding signal: 1.37 fold enrichment (6-mer frequency, TF over GST control)
[2]
  binding signal: 1.51 fold enrichment (6-mer frequency, TF over GST control)
[3]
  binding signal: 1.36 fold enrichment (6-mer frequency, TF over GST control)
[4]
  binding signal: 1.46 fold enrichment (6-mer frequency, TF over GST control)
[5]
  binding signal: 1.6 fold enrichment (6-mer frequency, TF over GST control)
[6]
  binding signal: 1.62 fold enrichment (6-mer frequency, TF over GST control)
[7]
  binding signal: 1.6 fold enrichment (6-mer frequency, TF over GST control)
[8]
  binding signal: 1.56 fold enrichment (6-mer frequency, TF over GST control)
[9]
  binding signal: 1.16 fold enrichment (6-mer frequency, TF over GST control)
[10]
  binding signal: 1.54 fold enrichment (6-mer frequency, TF over GST control)
[11]
  binding signal: 1.31 fold enrichment (6-mer frequency, TF over GST control)
[12]
  binding signal: 1.53 fold enrichment (6-mer frequency, TF over GST control)
[13]
  binding signal: 1.41 fold enrichment (6-mer frequency, TF over GST control)
[14]
  binding signal: 1.42 fold enrichment (6-mer frequency, TF over GST control)
[15]
  binding signal: 1.48 fold enrichment (6-mer frequency, TF over GST control)
[16]
  binding signal: 1.41 fold enrichment (6-mer frequency, TF over GST control)
[17]
  binding signal: 1.45 fold enrichment (6-mer frequency, TF over GST control)
[18]
  binding signal: 1.25 fold enrichment (6-mer frequency, TF over GST control)
